Screening data (PubChem)
GoLoco inh red = qHTS Assay for Inhibitors of RGS12 GoLoco Motif Activity (Red Fluorophore); Guanine nucleotide-binding protein G(i) subunit alpha-1 (Homo sapiens), P63096; Gai1:RGS12 GoLoco peptide FP, rhodamine, 10 min; Potency, µM (series often up to 61.6 µM), for inactives: at the highest dose activity, negative = inhibition, actives largely listed as inhibitors; 230,000 tested, 0.44% active; AID 880, 2007; active = well fitted inhibition curve with a large enough effect, not every such curve was filed as active; inactive = no such curve, though single readings can be large or run the other way; also: nearly all actives have a fitted effect of over 30% in size
TRb-SRC2 inh = qHTS for Inhibitors of the Interaction of Thyroid Hormone Receptor and Steroid Receptor Coregulator 2; TRbeta-SRC2 peptide binding, fluorescence polarization; receptor liganded with 1 µM T3; Thyroid hormone receptor beta (Homo sapiens), P10828; 280,000 tested, 0.065% active; Potency, µM (top dose mostly 106 µM), without a hit: at the highest dose activity change, negative = inhibition, actives largely listed as inhibitors;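 also: plate controls were bound peptide for no effect and peptide without receptor for full effect; nearly all actives have a fitted effect of over 50% in size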
Target sequence (P10828 whole entry, looked up): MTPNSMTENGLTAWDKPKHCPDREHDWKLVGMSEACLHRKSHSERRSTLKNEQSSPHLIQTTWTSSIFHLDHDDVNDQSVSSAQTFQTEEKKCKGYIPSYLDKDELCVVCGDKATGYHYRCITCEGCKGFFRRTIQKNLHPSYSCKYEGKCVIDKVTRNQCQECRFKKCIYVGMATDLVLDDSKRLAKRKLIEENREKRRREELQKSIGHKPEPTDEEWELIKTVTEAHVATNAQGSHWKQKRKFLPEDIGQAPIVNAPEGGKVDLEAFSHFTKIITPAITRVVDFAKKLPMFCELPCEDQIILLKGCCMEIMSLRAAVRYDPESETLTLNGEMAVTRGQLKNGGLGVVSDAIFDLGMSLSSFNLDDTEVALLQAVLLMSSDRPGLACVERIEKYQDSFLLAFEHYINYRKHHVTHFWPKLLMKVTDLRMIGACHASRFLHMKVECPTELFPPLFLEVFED
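Decrease in fluorescence polarization of 20 nM Texas Red SRC2 coactivator peptide flagged inhibition of its binding to 0.6 uM TRb LBD; 1 uM T3 included, incubation 5 hr, ex 555/em 632 nm.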
Tau fluor counter = Counterscreen qHTS for Inhibitors of Tau Fibril Formation, Fluorescence Polarization | Potency, µM (doses to about 57.7 µM), inactives show top-dose activity change, negative = decrease | tau K18 P301L Alexa594 fluorescence, heparin fibrillization | 280,000 tested, 0.93% active | AID 1463, 2008; also: nearly all actives have a fitted effect of over 55% in size
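Human K18 P301L tau (15 uM unlabeled plus 0.24 uM Alexa 594-labeled, final) in 100 mM sodium acetate pH 7 was mixed with compound and 20 uM heparin and incubated 6 hr at 37 C.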
TexasRed fluor = Total Fluorescence Counterscreen for Inhibitors of the Interaction of Thyroid Hormone Receptor and Steroid Receptor Coregulator 2; TRb/SRC2 Texas Red total fluorescence interference; Potency, µM (titrated, usually from 106 µM), for the others: at the top dose fluorescence change, negative = quenching; 280,000 tested, 0.29% active; AID 1479, 2009; active = well fitted curve in either direction with a large enough effect; inconclusive = small, poorly fitted or top-dose-only effect
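Human TRβ ligand-binding domain (0.6 uM) and Texas Red SRC2 peptide (20 nM) in Tris buffer with 1 uM T3 and 5% DMSO were incubated with pinned compound for 5 hr at ambient temperature. Total fluorescence was computed as S + 2P (555/632 nm).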
Tau fibril FP = qHTS for Inhibitors of Tau Fibril Formation, Fluorescence Polarization; K18 P301L tau heparin fibrillization, Alexa594 FP, 6 h; Potency, µM (highest dose often 57.7 µM), without a hit: at the highest dose activity, negative = inhibition, most hits filed as inhibitors; 280,000 tested, 0.39% active; also: nearly all actives have a fitted effect of over 55% in size
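Quantitative HTS format: compounds meet 15 uM recombinant K18 P301L tau and Alexa 594-tau tracer in 100 mM sodium acetate pH 7; 20 uM heparin triggers fibrillization at 37 C over 6 hr; FP gives the signal.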
Tau fibril ThT = qHTS for Inhibitors of Tau Fibril Formation, Thioflavin T Binding; Microtubule-associated protein tau (Homo sapiens), P10636; recombinant tau K18 P301L (four-repeat tau fragment), heparin-induced fibrillization, ThT fluorescence; Potency, µM (highest dose often 57.4 µM), for the others: at the top dose activity, negative = inhibition, actives largely listed as inhibitors; 270,000 tested, 2.1% active; AID 1460, 2008; also: nearly all actives have a fitted effect of over 55% in size
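Aggregation was driven by heparin (20 uM final) acting on recombinant tau […] bearing P301L in 100 mM sodium acetate pH 7; fibrils were detected with Thioflavin T.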
Active calls of the source: *; ? = inconclusive; / = no result shown; [ ] = dose if it differs, or a comment. Sampled rows, rich in hits. Any-hit rate of the full collection: about 3.2%. Unless noted, calls follow the shape of the dose curve; as a rule, active = well fitted curve in the direction sought with a large enough effect; inconclusive = small, poorly fitted or top-dose-only effect, or another doubt; inactive = no such curve, though single readings can be large; an effect the other way counts as inactive or inconclusive. Unless noted, % is scaled to controls: 0 for no effect and ±100 for the full control effect; potency is read from the fitted curve at half-maximal effect.

SMILES | GoLoco inh red | TRb-SRC2 inh | Tau fluor counter | TexasRed fluor | Tau fibril FP | Tau fibril ThT
COc1ccc(CCNC(=O)c2ccc3nc(Cc4ccccc4)oc3c2)cc1OC | / | 9% | -28% | 4% | 4% | ?
CC(C(=O)Nc1cccc([N+](=O)[O-])c1)[n+]1ccccc1 (configuration not stated) | 78% | -2% | 13%[2.34 µM] | -3% | -55% | 22µM*
COc1ccc(CNc2nc(NCc3ccc(OC)cc3)c3ncn(C4CCCCC4)c3n2)cc1 | / | -3% | / | -3% | / | /
CC(=O)c1cccc(NC(=O)Nc2csc3c2CCCC3)c1 | 0% | -7% | 11µM*[quencher] | -1% | ? | ?
COc1ccc(NC(=O)/C(Cl)=C(/Cl)S(=O)(=O)Cc2ccccc2)cn1 | 0% | -2% | -24% | 1% | ? | 7.1µM*
O=C(O)C[C@H](Nc1ccccc1)C(=O)O | 12%[14.2 µM] | / | / | / | / | /
NC(=O)NNc1ccccc1 | 11% | 0% | -6% | -14% | -7% | -9%
O=C(NCc1cccnc1)C1CCN(S(=O)(=O)c2cccnc2)CC1 | -7% | -15% | -6% | 2% | 1% | -2%
O=C(NCc1ccc2[nH]c3c(c2c1)CCCC3)c1ccc(S(=O)(=O)N2CCOCC2)cc1 | 7% | 4% | ? | -1% | 13% | -15%
CCCCc1c(CCC)c(=N)c2ccccc2n1C | 11µM* | -11% | -7% | -1% | -8% | -9%
O=C(O)c1ccc2c(c1)C1C=CCC1C(c1ccncc1)N2 (configuration not stated) | -14% | 6% | ? | -8% | ? | 25µM*
COc1ccc2[nH]c(C)c(CCNC(=S)Nc3cc(C)cc(C)c3)c2c1 | 1% | -7% | ? | 0% | 7% | -4%
CCc1nn2c(=O)cc(COC(=O)c3cccc(NC(=O)COc4ccccc4)c3)nc2s1 | / | 1% | 5% | 0% | 10% | ?
CCN(CCO)c1nc(SC)nc2c1sc1nc(-c3ccco3)c3c(c12)CCC3 | 33% | -3% | ? | -7% | ? | 25µM*
CC1=C/C(=C/N(C)c2ccccc2)C(=O)S1 | 14% | -8% | -23% | 4% | ? | 20µM*
COc1cc(NC(=O)c2ccc(C(=O)Nc3cc(OC)c(Cl)cc3OC)cc2)c(OC)cc1Cl | / | -4% | -4% | -2% | -6% | 1%
O=C(O)c1ccc2cc(-c3ccc(O)c(C45CC6CC(CC(C6)C4)C5)c3)ccc2c1 | 1% | 14% | ? | -5% | ? | 28µM*
CCc1ccccc1NS(=O)(=O)c1ccc2[nH]cc(C(=O)NC3CCCC3)c(=O)c2c1 | -4% | -4% | ? | -1% | 13µM* | 6%
CC(=O)Nc1ccc(Nc2nc(-c3ccccc3)nc3ccccc23)cc1 | 12% | 1% | 14µM*[quencher] | 1% | -3% | ?
Cc1cc(C)n2nc(CC#N)c(C#N)c2n1 | 12% | -2% | 6% | -1% | 3% | -3%
CN1/C(=C\C=C2/SC(=S)NC2=O)C(C)(C)c2ccccc21 | -49% | ? | ? | ? | 1% | 3.5µM*
[O-][n+]1onc2c1CCC(=N/O)/C2=N\Nc1ccccc1 | 14µM* | -6% | ? | ? | ? | 14µM*
CCN(CC)S(=O)(=O)c1ccc(N=NC2=C(O)CCCC2=O)cc1 | / | 40µM* | -10% | 45µM*[fluorescent] | -2% | -11%
